Measurements from PubChem BioAssay.
Activity calls are given as the source filed them. Rule as the data show it, unless noted: active = inhibition above about 30%; inactive = the rest.

How the values were obtained:
[1] = molecular target: Nuclear receptor coactivator 3 (Homo sapiens) (UniProt Q9Y6Q9); assay: NCOA3 GAL4-fusion reporter inhibition – cell-based, luminescence, quadruplicate, confirmation (AID 588792;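 active = mean inhibition over 43.08%, the solvent-only control mean plus 3 SD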;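 also: 0% = DMSO treated cells and 100% = gossypol at 36 µM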); settings: HEK293 GAL4-SRC3 luciferase reporter, at 3.6 µM, active compounds read high
Nuclear receptor coactivator 3 (Homo sapiens), sequence (Q9Y6Q9 whole entry, looked up, the tested form may be a part): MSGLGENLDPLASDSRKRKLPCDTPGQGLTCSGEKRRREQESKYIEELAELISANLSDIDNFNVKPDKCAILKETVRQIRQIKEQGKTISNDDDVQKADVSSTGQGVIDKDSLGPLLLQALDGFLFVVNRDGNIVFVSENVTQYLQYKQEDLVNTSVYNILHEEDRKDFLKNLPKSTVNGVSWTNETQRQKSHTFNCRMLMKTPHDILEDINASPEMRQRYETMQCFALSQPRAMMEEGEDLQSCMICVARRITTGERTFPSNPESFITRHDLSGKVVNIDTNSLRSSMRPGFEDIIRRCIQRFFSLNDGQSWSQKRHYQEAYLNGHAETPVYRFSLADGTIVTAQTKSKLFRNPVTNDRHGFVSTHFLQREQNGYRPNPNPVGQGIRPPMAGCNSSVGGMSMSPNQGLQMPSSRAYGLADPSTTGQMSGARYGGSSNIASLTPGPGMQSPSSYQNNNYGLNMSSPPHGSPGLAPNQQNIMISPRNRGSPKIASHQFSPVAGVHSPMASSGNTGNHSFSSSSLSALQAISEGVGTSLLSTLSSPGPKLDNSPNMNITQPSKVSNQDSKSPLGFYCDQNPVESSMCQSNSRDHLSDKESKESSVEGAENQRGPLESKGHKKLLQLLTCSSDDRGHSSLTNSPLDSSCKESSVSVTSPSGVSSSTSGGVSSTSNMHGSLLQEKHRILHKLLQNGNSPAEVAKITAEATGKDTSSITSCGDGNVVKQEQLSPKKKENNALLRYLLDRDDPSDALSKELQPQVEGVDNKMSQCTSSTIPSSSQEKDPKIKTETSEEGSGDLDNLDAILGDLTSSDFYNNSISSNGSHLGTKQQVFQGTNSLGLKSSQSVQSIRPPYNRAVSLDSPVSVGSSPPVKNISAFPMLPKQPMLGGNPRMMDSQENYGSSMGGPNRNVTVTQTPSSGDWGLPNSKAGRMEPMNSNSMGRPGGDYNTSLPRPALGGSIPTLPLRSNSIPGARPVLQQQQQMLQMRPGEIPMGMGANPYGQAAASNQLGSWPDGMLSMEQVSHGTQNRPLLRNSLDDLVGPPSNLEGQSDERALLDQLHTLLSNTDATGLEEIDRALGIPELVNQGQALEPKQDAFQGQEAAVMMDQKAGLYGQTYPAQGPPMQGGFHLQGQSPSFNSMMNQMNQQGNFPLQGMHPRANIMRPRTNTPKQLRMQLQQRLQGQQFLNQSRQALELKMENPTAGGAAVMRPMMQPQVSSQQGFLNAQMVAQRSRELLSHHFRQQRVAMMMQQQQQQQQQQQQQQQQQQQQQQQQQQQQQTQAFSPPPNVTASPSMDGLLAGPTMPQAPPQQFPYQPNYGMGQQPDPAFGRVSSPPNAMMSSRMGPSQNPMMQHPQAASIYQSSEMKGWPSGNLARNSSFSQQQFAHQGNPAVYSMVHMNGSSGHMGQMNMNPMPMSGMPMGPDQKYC

[2] = tested on: transactivating tegument protein VP16 (Human herpesvirus 1), Gal4-VP16 luciferase reporter; assay: repression of VP16-driven luciferase reporter – cell-based, luminescence, high throughput, counter-screen for SRC3 inhibitor project (AID 588794); settings: mammalian cells, at 3.6 µM, active compounds read high
[3] = molecular target: Nuclear receptor coactivator 1 (Homo sapiens) (UniProt Q15788); assay: NCOA1 GAL4-fusion reporter inhibition – cell-based, luminescence, quadruplicate, confirmation (AID 588820;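 active = mean inhibition above 46.68%, the untreated control wells mean plus 3 SD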;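 also: 0% = DMSO wells and 100% = gossypol 36 µM treated wells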); settings: HEK293 GAL4-SRC1 luciferase reporter, at 3.6 µM, active compounds read high
Nuclear receptor coactivator 1 (Homo sapiens), sequence (Q15788 whole entry, looked up, the tested form may be a part): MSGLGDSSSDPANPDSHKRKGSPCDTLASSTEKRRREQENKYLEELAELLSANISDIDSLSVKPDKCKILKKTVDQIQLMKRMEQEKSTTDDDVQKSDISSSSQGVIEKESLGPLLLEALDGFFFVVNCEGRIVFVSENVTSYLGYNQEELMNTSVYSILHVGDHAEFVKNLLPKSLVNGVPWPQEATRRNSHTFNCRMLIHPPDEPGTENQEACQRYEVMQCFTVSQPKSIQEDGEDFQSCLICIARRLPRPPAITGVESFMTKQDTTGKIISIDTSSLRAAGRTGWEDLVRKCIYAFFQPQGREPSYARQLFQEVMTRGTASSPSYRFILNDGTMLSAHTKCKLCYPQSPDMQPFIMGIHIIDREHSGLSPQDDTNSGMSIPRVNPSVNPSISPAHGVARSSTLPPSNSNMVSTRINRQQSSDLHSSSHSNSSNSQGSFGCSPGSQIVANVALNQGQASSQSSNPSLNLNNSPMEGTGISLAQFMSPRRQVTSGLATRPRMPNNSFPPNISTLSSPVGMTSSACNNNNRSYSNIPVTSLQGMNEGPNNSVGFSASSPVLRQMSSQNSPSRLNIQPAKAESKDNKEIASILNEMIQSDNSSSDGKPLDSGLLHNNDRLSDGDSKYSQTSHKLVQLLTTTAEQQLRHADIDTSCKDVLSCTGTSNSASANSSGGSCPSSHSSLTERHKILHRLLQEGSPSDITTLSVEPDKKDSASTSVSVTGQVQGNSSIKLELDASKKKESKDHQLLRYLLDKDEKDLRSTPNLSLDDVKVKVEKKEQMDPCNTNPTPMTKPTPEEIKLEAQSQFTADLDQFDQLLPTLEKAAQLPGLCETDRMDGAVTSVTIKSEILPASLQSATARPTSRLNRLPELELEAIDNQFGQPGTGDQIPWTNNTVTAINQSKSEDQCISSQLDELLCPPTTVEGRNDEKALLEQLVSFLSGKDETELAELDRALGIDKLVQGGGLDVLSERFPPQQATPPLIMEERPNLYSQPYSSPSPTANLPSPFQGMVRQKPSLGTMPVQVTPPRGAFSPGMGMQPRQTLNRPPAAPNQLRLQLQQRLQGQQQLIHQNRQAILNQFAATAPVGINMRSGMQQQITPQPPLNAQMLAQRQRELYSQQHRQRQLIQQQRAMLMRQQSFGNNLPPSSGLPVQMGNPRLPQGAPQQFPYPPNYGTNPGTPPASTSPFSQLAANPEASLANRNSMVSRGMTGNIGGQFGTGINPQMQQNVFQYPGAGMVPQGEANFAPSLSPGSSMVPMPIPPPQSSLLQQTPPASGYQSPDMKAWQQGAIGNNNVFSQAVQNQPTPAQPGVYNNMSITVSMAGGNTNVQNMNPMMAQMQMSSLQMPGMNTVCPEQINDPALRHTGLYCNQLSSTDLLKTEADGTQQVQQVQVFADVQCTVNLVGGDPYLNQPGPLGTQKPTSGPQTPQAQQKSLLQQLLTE

[4] = repression of VP16-driven luciferase reporter – cell-based, luminescence, high throughput, counter-screen for SRC1 inhibitor project (AID 588824; in the data active = inhibition above about 25%); settings: cell-based VP16 transactivation luciferase luminescence; at 3.6 µM; active compounds read high
[5] = StAR promoter reporter inhibitors, counter-screen for LRH-1 inverse agonist project, cell-based, luminescence, high throughput (AID 651611; in the data active = inhibition above about 28%); settings: StAR promoter luciferase reporter counterscreen, at 3.6 µM, active compounds read high
[6] = molecular target: Nuclear receptor subfamily 5 group A member 2 (Homo sapiens) (UniProt O00482); assay: NR5A2 activity suppression in reporter cells – cell-based, luminescence, confirmation (AID 651613; in the data active = inhibition above about 42%;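 also: HEK293T cells co-transfected with LRH-1 and StAR promoter luciferase reporter; 0% = vehicle wells and 100% = parental cells lacking receptor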); settings: cell-based LRH-1 luciferase reporter, inverse agonism; at 3.6 µM; active compounds read high
Nuclear receptor subfamily 5 group A member 2 (Homo sapiens), sequence (O00482 whole entry, looked up): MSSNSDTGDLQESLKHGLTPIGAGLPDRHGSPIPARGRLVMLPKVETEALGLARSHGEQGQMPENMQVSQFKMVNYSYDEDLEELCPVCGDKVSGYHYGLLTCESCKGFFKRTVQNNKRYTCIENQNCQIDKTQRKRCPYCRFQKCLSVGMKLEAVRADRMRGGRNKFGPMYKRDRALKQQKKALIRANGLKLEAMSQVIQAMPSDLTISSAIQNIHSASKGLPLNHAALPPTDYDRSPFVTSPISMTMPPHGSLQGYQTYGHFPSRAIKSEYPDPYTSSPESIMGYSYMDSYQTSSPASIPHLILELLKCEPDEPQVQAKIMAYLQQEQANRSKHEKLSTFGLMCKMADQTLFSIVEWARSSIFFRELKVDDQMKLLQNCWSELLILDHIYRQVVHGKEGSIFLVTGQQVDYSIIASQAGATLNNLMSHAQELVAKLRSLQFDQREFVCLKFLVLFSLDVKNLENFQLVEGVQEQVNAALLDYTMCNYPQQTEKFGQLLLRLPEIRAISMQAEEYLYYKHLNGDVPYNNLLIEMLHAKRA

[7] = molecular target: Steroidogenic factor 1 (Homo sapiens) (UniProt Q13285); assay: inverse agonism at SF1 nuclear receptor – cell-based, luminescence, high throughput, counter-screen for LRH-1 inverse agonist project (AID 651614; in the data active = inhibition above about 44%;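 also: cells cotransfected with StAR promoter reporter and SF1 expression vector; 0% = vehicle on cells with receptor and 100% = vehicle on cells lacking receptor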); settings: cell-based SF1 luciferase reporter, at 3.6 µM, active compounds read high
Steroidogenic factor 1 (Homo sapiens), sequence (Q13285 whole entry, looked up, the tested form may be a part): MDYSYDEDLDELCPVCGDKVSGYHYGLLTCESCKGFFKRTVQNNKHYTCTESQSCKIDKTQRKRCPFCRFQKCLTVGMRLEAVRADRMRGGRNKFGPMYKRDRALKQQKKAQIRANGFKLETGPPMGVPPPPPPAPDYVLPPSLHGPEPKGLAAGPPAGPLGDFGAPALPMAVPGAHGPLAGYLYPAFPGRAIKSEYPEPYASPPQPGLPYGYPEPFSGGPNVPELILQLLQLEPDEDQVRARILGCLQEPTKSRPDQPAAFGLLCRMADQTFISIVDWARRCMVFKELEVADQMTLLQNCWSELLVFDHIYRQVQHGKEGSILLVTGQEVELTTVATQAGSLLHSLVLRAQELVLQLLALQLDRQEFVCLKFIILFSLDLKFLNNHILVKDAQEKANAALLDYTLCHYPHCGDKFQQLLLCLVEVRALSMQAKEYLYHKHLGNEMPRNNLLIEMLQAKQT

[8] = compounds suppressing VP16-driven luciferase signal – cell-based, luminescence, high throughput, counter-screen for LRH-1 inverse agonist project (AID 651615; in the data active = inhibition above about 33%); settings: Gal4-VP16 luciferase reporter cells, at 3.6 µM, active compounds read high
[9] = tested on: transactivating tegument protein VP16 (Human herpesvirus 1); assay: compounds suppressing VP16-driven luciferase signal – cell-based, luminescence, single concentration, counter-screen for SRC2 inhibitor project (AID 652007; in the data active = inhibition above about 36%); settings: cell-based VP16 transactivation luciferase reporter, at 8.9 µM, active compounds read high
[10] = molecular target: Nuclear receptor coactivator 2 (Homo sapiens) (UniProt Q15596); assay: inhibition of GAL4-SRC2 driven luciferase expression – cell-based, luminescence, HEK293, triplicate, confirmation (AID 652008;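 active = mean inhibition above 46.5%, the solvent-only control mean plus 3 SD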;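 also: 0% = DMSO-treated cells and 100% = Gossypol at 36 µM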); settings: HEK293 GAL4-SRC2 luciferase reporter, at 8.9 µM, active compounds read high

Measured: inhibition

CCn1c(C)cc(C(=O)CN2C(=O)c3ccccc3S2(=O)=O)c1C
active: [2] 31.5% | [5] 33.4% | [9] 46.9% | [10] 59.8%
inactive: [1] 30.1% | [3] -18.2% | [4] 25% | [6] -16.2% | [7] 28.1% | [8] 11%

COc1ccc(-c2nsc3c(N4CCCCC4C)ncnc23)cc1 (stereo not given)
active: [1] 84.2% | [2] 80.4% | [3] 70.2% | [4] 68.4% | [5] 80.2% | [6] 59.2% | [7] 80.9% | [8] 67% | [9] 83.1% | [10] 93.3%

CN(c1ncnc(N)c1[N+](=O)[O-])C1CCCCC1
active: [1] 82.5% | [2] 59.7% | [3] 69.9% | [4] 55.3% | [5] 32.3% | [6] 56.7% | [7] 44.1% | [8] 72.2% | [10] 59.8%
inactive: [9] 28.4%

NCC(=O)Nc1ccc(Cl)cc1C(=O)c1ccc[nH]1
inactive: [9] 21.2% | [10] 43.5%
active: [1] 66.1% | [2] 45.8% | [3] 47% | [4] 39.9% | [5] 49.4% | [6] 55.3% | [7] 62.3% | [8] 39.2%

Nc1nc(F)nc2c1ncn2[C@@H]1O[C@H](CO)[C@@H](O)[C@H]1O
active: [1] 98% | [2] 93.4% | [3] 82.7% | [4] 94.4% | [5] 94.5% | [6] 108% | [7] 96.2% | [8] 98.7% | [9] 76.6% | [10] 77.6%

O=C(NCc1cccnc1)/C(=C\c1ccc(-c2ccc(Br)cc2)o1)S(=O)(=O)c1ccccc1
active: [1] 72.6% | [2] 56.9% | [3] 51.7% | [4] 55.1% | [5] 62.3% | [6] 92.3% | [7] 82% | [8] 80.8% | [9] 71.1% | [10] 68.7%

Cc1ccccc1C(=O)N1CCN(c2ccc(NC(=O)c3ccc4c(c3)OCO4)cc2)CC1
active: [1] 55.4% | [2] 72.5% | [3] 60.7% | [4] 72.9% | [5] 60.1% | [6] 75.1% | [7] 76.1% | [8] 80.7%
inactive: [9] 10.2% | [10] 27.1%

C=C1C(=O)C2=CC1CCC(=O)C1(C)CCC(OC(C)=O)C(C)(C)C1CC2O (stereo not given)
active: [2] 53.2% | [4] 51.3% | [5] 30.3% | [8] 56.1%
inactive: [1] 35.4% | [3] 8.46% | [6] 3.03% | [7] 33.2% | [9] 33.9% | [10] 41.2%

Cc1cc(C(=O)COC(=O)c2ccccc2Br)c(C)n1CC1CCCO1 (stereo not given)
inactive: [6] 20.4%
active: [1] 77.5% | [2] 71.7% | [3] 60.3% | [4] 51.9% | [5] 57.3% | [7] 51% | [8] 48.6% | [9] 66.2% | [10] 90.6%

CN=c1scc(-c2cccs2)n1/N=C/c1ccccc1O
active: [1] 91.6% | [2] 89.5% | [3] 80% | [4] 81.4% | [5] 90.6% | [6] 90.4% | [7] 91.2% | [8] 89.6% | [9] 96.8% | [10] 97.8%

COc1cc(NC(=O)COc2cc(O)c3c(c2)OC(C)(C)CC3=O)cc(OC)c1OC
inactive: [1] 17.8% | [3] -14.2% | [10] 38.5%
active: [2] 41.5% | [4] 41.3% | [5] 50.4% | [6] 57.3% | [7] 67.5% | [8] 64.6% | [9] 43.5%

Cc1cc(C(=O)COC(=O)c2ccccc2O)c(C)n1CC1CCCO1 (stereo not given)
active: [1] 88.8% | [2] 85.1% | [3] 81.2% | [4] 76.8% | [5] 73.5% | [6] 64.9% | [7] 76.7% | [8] 75.2% | [9] 86.7% | [10] 96.3%

CC1CCCN(c2ncnc3c2cnn3-c2ccc(Cl)cc2)C1 (stereo not given)
active: [1] 88.7% | [2] 84.3% | [3] 74.4% | [4] 71.4% | [5] 80.3% | [6] 60.3% | [7] 79.2% | [8] 66.5% | [9] 82% | [10] 93.9%

Cc1ccc(Nc2nc(N)nc(CCl)n2)c(C)c1
active: [1] 74% | [2] 32.8% | [4] 28.1% | [6] 58.7% | [8] 56%
inactive: [3] 38.6% | [5] 20% | [7] 29.4% | [9] -27.8% | [10] 40.4%

COC1=CC(=O)c2nc(Cl)ccc2C1=O
active: [1] 67.8% | [2] 55.1% | [4] 60.7% | [5] 56.2% | [6] 65.1% | [7] 70% | [8] 72.2% | [10] 89.5%
inactive: [3] -9.24% | [9] 24.5%

O=C(CCCN1C(=O)S/C(=C\c2ccccc2)C1=O)NNC(=O)c1ccccc1O
active: [1] 66% | [2] 58.7% | [3] 54.6% | [4] 53.3% | [5] 54.9% | [6] 64% | [7] 53.8% | [8] 63.8% | [9] 89.2% | [10] 92.8%

CCOc1ccccc1-n1c(SCC(=O)Nc2ccccc2C(=O)O)nc2ccccc2c1=O
active: [10] 49.9%
inactive: [1] 36.2% | [2] 26% | [3] 16.8% | [4] 14.7% | [5] 16% | [6] -6.48% | [7] 9.06% | [8] -14.2% | [9] 30.9%

O=S(=O)(c1ccc(NC(=S)NCc2cccnc2)cc1)N1CCCCC1
active: [1] 91% | [2] 72.3% | [3] 77.6% | [4] 65.2% | [5] 90.8% | [6] 102% | [7] 96.3% | [8] 88.6% | [10] 50.2%
inactive: [9] 12.3%

NC(=S)NN=Cc1nccc2c(C(F)(F)C(F)(F)C(F)(F)F)cccc12
active: [1] 93.5% | [2] 87.2% | [3] 85.5% | [4] 88.5% | [5] 92.3% | [6] 107% | [7] 95.6% | [8] 82.1%
inactive: [9] -16.1% | [10] 18.2%

Cc1c(C)c2ccc(OCC(=O)Nc3ccccn3)c(C)c2oc1=O
active: [1] 78.5% | [2] 72.3% | [3] 50.1% | [4] 59.6% | [5] 67.5% | [6] 68.8% | [7] 76.4% | [8] 69.7% | [9] 81.3% | [10] 90.3%

OCC1OC(n2ccc3c2ncn2ncnc32)C(O)C1O (stereo not given)
active: [1] 64.6% | [2] 44.2% | [3] 55.1% | [4] 38.2% | [5] 52.8% | [6] 49.2% | [8] 60.2%
inactive: [7] 38.8% | [9] 12.2% | [10] 46.4%

Cc1cc(C)c2c(N)c(C(=O)Nc3ncc(C)s3)sc2n1
active: [1] 49.7% | [2] 34.4% | [5] 36.9% | [7] 55.7% | [9] 55.6% | [10] 77.2%
inactive: [3] -42.2% | [4] 24.3% | [6] 14.3% | [8] 4.69%

CC(C)(C)c1ccc(-c2noc(CCC(N)=O)n2)cc1
active: [1] 65.2% | [2] 51.9% | [3] 59.7% | [4] 56.7% | [5] 58.9% | [6] 70% | [7] 60.8% | [8] 58.4% | [9] 83.6% | [10] 94.2%

O=C(NCc1cccnc1)/C(=C/c1ccc(-c2ccc(Cl)cc2)o1)S(=O)(=O)c1ccccc1
active: [1] 76.5% | [2] 62.8% | [3] 48.1% | [4] 47% | [5] 47.5% | [6] 79.5% | [7] 78.1% | [8] 77.2% | [9] 70.2% | [10] 50.4%

NC(=S)NN=C1c2cc(OCCN3CCOCC3)ccc2-c2ccc(OCCN3CCOCC3)cc21
inactive: [3] 8.8%
active: [1] 53.8% | [2] 68.8% | [4] 65.2% | [5] 89.9% | [6] 96.3% | [7] 82.2% | [8] 91.7% | [9] 68.6% | [10] 58.9%

COc1ccc(CNC(=O)c2cccc3c(-c4cccc(C(N)=O)c4)coc23)cc1OC
active: [2] 52% | [4] 50.2% | [5] 62.9% | [6] 69.7% | [7] 68.7% | [8] 73.6%
inactive: [1] 30.4% | [3] 3.09% | [9] 34.4% | [10] 37.8%

CCOc1ccc(-c2noc(CCC(=O)O)n2)cc1
inactive: [1] 18.2% | [2] 15.1% | [3] 18.5% | [4] 5% | [5] 27.3% | [6] 38.4% | [7] 23.1% | [8] 23.4%
active: [9] 71.3% | [10] 86.1%

Cc1ccc(C(=O)O/N=C(\N)c2ccccn2)c(C)c1
inactive: [3] 15% | [6] 9.46% | [7] 36.5% | [8] 13.6%
active: [1] 60% | [2] 42.3% | [4] 28.9% | [5] 33.2% | [9] 71.3% | [10] 86%

CC(C)(C)OC(=O)NCCCCCc1cn([C@@H](CO)C(=O)NCCCCCCCCCCC(=O)N2CCN(C(=O)OC(C)(C)C)CC2)nn1
active: [2] 66.8% | [4] 71.4% | [5] 59.5% | [6] 69.4% | [7] 69.9% | [8] 80.6% | [9] 55% | [10] 48.7%
inactive: [1] 23.4% | [3] 0.34%

O=C(O)c1ccc(N/N=C/c2ccc3nccnc3c2)cc1
inactive: [1] 17.8% | [2] 10.9% | [3] -44.9% | [4] 10.3% | [6] 21.4% | [8] 14.8%
active: [5] 48.4% | [7] 61% | [9] 42.2% | [10] 75.5%
